{"source": "paper PMC4336329", "about": "(PLoS ONE, 2015)", "note": "The campaign covered roughly 310,000 compounds. About 14,000 (4.5%) showed an effect of 50% or more. Effects have a minus sign here. This excerpt belongs to a sample that is enriched for strong results.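 Also: peak tail current of the secondary pulse compared with the same well before compound.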", "data": [{"target": "human ether-à-go-go-related gene (hERG) potassium channel (human, UniProt Q12809)", "sequence (Q12809 whole entry, looked up)": "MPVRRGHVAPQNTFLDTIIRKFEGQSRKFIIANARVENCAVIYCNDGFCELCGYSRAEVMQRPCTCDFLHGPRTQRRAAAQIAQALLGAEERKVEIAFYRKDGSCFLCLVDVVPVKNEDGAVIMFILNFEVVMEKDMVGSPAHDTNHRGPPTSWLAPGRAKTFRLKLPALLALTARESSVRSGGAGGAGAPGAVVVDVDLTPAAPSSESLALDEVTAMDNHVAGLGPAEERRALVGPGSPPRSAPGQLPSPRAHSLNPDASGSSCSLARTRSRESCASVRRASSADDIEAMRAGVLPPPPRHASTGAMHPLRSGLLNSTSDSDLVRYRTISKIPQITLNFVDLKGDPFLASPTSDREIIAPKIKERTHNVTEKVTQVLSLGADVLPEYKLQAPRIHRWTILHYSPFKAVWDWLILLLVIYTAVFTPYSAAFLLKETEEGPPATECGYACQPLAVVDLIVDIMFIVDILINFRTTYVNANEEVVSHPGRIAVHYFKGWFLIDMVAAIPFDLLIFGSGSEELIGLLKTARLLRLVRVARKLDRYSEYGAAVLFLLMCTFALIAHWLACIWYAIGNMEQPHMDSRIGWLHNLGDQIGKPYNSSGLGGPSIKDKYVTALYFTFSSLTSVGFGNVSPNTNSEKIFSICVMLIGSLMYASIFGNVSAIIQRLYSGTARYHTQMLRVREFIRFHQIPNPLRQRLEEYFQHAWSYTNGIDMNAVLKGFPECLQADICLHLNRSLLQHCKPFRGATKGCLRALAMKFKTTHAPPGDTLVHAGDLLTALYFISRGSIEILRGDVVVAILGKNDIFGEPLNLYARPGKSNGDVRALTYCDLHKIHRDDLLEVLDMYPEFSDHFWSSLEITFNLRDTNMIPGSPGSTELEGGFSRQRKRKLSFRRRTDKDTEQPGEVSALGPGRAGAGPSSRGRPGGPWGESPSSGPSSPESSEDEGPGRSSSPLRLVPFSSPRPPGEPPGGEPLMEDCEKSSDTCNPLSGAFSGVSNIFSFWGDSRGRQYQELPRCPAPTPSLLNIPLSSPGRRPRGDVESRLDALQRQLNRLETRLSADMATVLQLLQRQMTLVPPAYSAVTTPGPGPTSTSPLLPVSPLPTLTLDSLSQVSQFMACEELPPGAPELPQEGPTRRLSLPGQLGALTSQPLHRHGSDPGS", "experiment": "primary screen, population patch clamp on CHO cells stably expressing hERG; higher = less effect of the substance", "units": {"hERG current change (%, negative = inhibition) at 10uM": "%"}, "values": [{"smiles": "COc1ccc(/C=C2/SC(=S)N(CCCC(=O)Nc3cccc(O)c3)C2=O)cc1", "hERG current change (%, negative = inhibition) at 10uM": 9.11}, {"smiles": "Cc1ccc2oc(C(=O)N3CCN(Cc4ncccc4C)CC3)c(C)c2c1", "hERG current change (%, negative = inhibition) at 10uM": -78.3}, {"smiles": "Cc1nnc(SCC(=O)Nc2nsc(-c3ccc(Cl)cc3)n2)s1", "hERG current change (%, negative = inhibition) at 10uM": 0.522}, {"smiles": "Nc1ccc(Cl)c(S(=O)(=O)Nc2ccc(Cl)cc2)c1", "hERG current change (%, negative = inhibition) at 10uM": 17.3}, {"smiles": "Cn1c(=O)c2c(nc(CN3CCN(Cc4ccccc4)CC3)n2Cc2ccc(Cl)cc2)n(C)c1=O", "hERG current change (%, negative = inhibition) at 10uM": -68}, {"smiles": "CC1CCOC2(O1)C(=O)Nc1ccccc12", "note": "(stereo not drawn)", "hERG current change (%, negative = inhibition) at 10uM": 16.1}, {"smiles": "CN1CCN(c2ccc(NC(=O)c3ccc(Br)o3)cc2)CC1", "hERG current change (%, negative = inhibition) at 10uM": -16.2}, {"smiles": "Cc1cccc(N(C(=O)CNC(=O)c2ccco2)C(C(=O)NCC2CCCO2)c2ccccc2)c1", "note": "(stereo not drawn)", "hERG current change (%, negative = inhibition) at 10uM": 9.57}, {"smiles": "Cc1cc(NC(=O)CSCC(=O)N(C)Cc2ccc(Cl)c(Cl)c2)no1", "hERG current change (%, negative = inhibition) at 10uM": -9.94}, {"smiles": "O=C(NCC1CC1)c1onc(CSc2nc3ccccc3[nH]2)c1C(=O)NCC1CC1", "hERG current change (%, negative = inhibition) at 10uM": -69.8}, {"smiles": "CCN1CCN(c2ccc(NC(=O)c3cc4ccccc4cc3OC)cc2C)CC1", "hERG current change (%, negative = inhibition) at 10uM": -48.7}, {"smiles": "COCCNC(=S)Nc1ccc2nc(N3CCOCC3)cc(C)c2c1", "hERG current change (%, negative = inhibition) at 10uM": -0.507}, {"smiles": "O=[N+]([O-])c1ccc(N/N=C/c2cccc(O)c2O)c(S(=O)(=O)N2CCOCC2)c1", "hERG current change (%, negative = inhibition) at 10uM": -5.8}, {"smiles": "CCCCC(=O)N1C/C=C\\[C@H](c2ccc(OC)cc2)N(Cc2ccc(F)cc2)C(=O)[C@@H]1C", "hERG current change (%, negative = inhibition) at 10uM": -68.6}, {"smiles": "COc1cccc(C(=O)CN2CCN(S(=O)(=O)c3cccc([N+](=O)[O-])c3)CC2)c1", "hERG current change (%, negative = inhibition) at 10uM": -9.29}, {"smiles": "COc1ccc(C(C(=O)NC2CCCCC2)N2CCC3(CC2)OCCO3)cc1", "note": "(stereo not drawn)", "hERG current change (%, negative = inhibition) at 10uM": -8.32}, {"smiles": "COc1ccc(C(=O)NCCCn2ccnc2)cc1.Cl", "hERG current change (%, negative = inhibition) at 10uM": -5.63}, {"smiles": "CN(CCc1cn[nH]c1)Cc1nc(C(c2ccccc2)c2ccccc2)no1", "hERG current change (%, negative = inhibition) at 10uM": -38.5}, {"smiles": "CSc1cc(C)n(-c2ccc(Cl)cc2)c(=S)c1C(C)=O", "hERG current change (%, negative = inhibition) at 10uM": -33.9}, {"smiles": "CC(=O)c1ccc(NC(=O)C(C)Sc2nnc(C3CCCCC3)o2)cc1", "note": "(stereo not drawn)", "hERG current change (%, negative = inhibition) at 10uM": -4.84}, {"smiles": "CCOC(=O)C1(Cc2ccc(Cl)cc2)CCN(CCCn2cccn2)CC1", "hERG current change (%, negative = inhibition) at 10uM": -74.8}, {"smiles": "COc1cccc(C(=O)N2CCN(C(=O)COc3ccc4ccccc4c3)CC2)c1", "hERG current change (%, negative = inhibition) at 10uM": -47.4}, {"smiles": "CCc1cccc(CC)c1NC(=S)NCc1nc2ccccc2[nH]1", "hERG current change (%, negative = inhibition) at 10uM": 3.09}, {"smiles": "Fc1cccc(Cl)c1Cn1nnc2c(-n3ccnc3)ncnc21", "hERG current change (%, negative = inhibition) at 10uM": 0.152}, {"smiles": "CC(CCc1ccccc1)NCc1ccc(Cl)cc1Cl.O=C(O)C(=O)O", "note": "(stereo not drawn)", "hERG current change (%, negative = inhibition) at 10uM": -31.5}, {"smiles": "Clc1ccc(-c2nc3ccncc3[nH]2)cc1", "hERG current change (%, negative = inhibition) at 10uM": -17.3}, {"smiles": "Cc1cc(N2CCOCC2)nc2ccc(NC(=S)NC(C)C)cc12", "hERG current change (%, negative = inhibition) at 10uM": -12.4}, {"smiles": "CN(CCCC(=O)Nc1ccc(OC(F)F)cc1)S(=O)(=O)c1ccc(F)cc1", "hERG current change (%, negative = inhibition) at 10uM": -71.3}, {"smiles": "Cn1c(Cc2cccs2)nnc1SC/C=C/c1ccccc1", "hERG current change (%, negative = inhibition) at 10uM": -0.882}, {"smiles": "Cc1ccn2c(-c3n[nH]c(=S)n3C)c(C)nc2c1", "hERG current change (%, negative = inhibition) at 10uM": 19.6}, {"smiles": "COC(CNC(=O)C1CCC(CNS(=O)(=O)c2c(C)cc(C)cc2C)CC1)OC", "note": "(stereo not drawn)", "hERG current change (%, negative = inhibition) at 10uM": -26}, {"smiles": "O=C(Nn1c(-c2ccc(Br)cc2)nc2ccccc2c1=O)c1ccc([N+](=O)[O-])cc1", "hERG current change (%, negative = inhibition) at 10uM": -66.6}, {"smiles": "Cc1ccc2c(c1)c1c(n2CC(O)CN2CCOCC2)CCCC1.Cl", "note": "(stereo not drawn)", "hERG current change (%, negative = inhibition) at 10uM": 9.32}, {"smiles": "O=C(NC1CCCN(CCc2ccccc2)C1)c1c(F)cccc1F", "note": "(stereo not drawn)", "hERG current change (%, negative = inhibition) at 10uM": -46.2}, {"smiles": "Cc1c(C(=O)N2CCN(c3ncccn3)CC2)oc2ccc(Cl)cc12", "hERG current change (%, negative = inhibition) at 10uM": -23.3}, {"smiles": "COc1ccc(CCNC(=O)COC(=O)C2CCCCC2)cc1", "hERG current change (%, negative = inhibition) at 10uM": 7.11}, {"smiles": "COc1cccc(CC(=O)OCC(=O)N(C)CC(=O)Nc2ccc(F)cc2)c1", "hERG current change (%, negative = inhibition) at 10uM": -9.44}, {"smiles": "c1ccc(-c2nc(NCC3CCCO3)c3ccccc3n2)nc1", "note": "(stereo not drawn)", "hERG current change (%, negative = inhibition) at 10uM": -23.3}, {"smiles": "O=c1[nH]cc([N+](=O)[O-])cc1Br", "hERG current change (%, negative = inhibition) at 10uM": 2.05}, {"smiles": "COc1ccc2c(c1)nc(SCC(=O)C(C)(C)C)n2C", "hERG current change (%, negative = inhibition) at 10uM": -2.82}, {"smiles": "N#CC(C#N)=Cc1cnc(N2CCN(c3ccccc3)CC2)s1", "hERG current change (%, negative = inhibition) at 10uM": 23}, {"smiles": "COc1cc(NC(=O)C23CC4CC(C2)CC(n2cnc([N+](=O)[O-])n2)(C4)C3)cc(OC)c1", "hERG current change (%, negative = inhibition) at 10uM": -66.7}, {"smiles": "O=C(CSc1nnc(-c2cccs2)n1Cc1ccco1)Nc1ccc2c(c1)OCO2", "hERG current change (%, negative = inhibition) at 10uM": -14.6}, {"smiles": "N#CCCN(C(=O)Nc1ccc(Cl)c(Cl)c1)c1ccccc1", "hERG current change (%, negative = inhibition) at 10uM": -0.506}, {"smiles": "O=C(Nc1cc(Cl)ccc1-n1cncn1)c1cccc(S(=O)(=O)N2CCOCC2)c1", "hERG current change (%, negative = inhibition) at 10uM": -61.9}, {"smiles": "O=C(NCC1CCN(c2ccc(S(=O)(=O)N3CCOCC3)cc2)CC1)c1cccc(Cl)c1", "hERG current change (%, negative = inhibition) at 10uM": -12.4}, {"smiles": "Cc1cc(S(=O)(=O)NCCCN2CCOCC2)c(Cl)cc1Cl", "hERG current change (%, negative = inhibition) at 10uM": -13.1}, {"smiles": "COc1cc(OC)c2c(-c3ccccc3)cc(=O)oc2c1C(CCN1CCCC(C)C1)c1ccc2c(c1)OCO2", "note": "(stereo not drawn)", "hERG current change (%, negative = inhibition) at 10uM": -48.8}, {"smiles": "Fc1ccc(-n2c(-c3ccc4ccccc4n3)n[nH]c2=S)cc1Cl", "hERG current change (%, negative = inhibition) at 10uM": 31}, {"smiles": "O=C(c1ccccc1Oc1ccccc1)N1CCN(c2ccc(F)cc2)CC1", "hERG current change (%, negative = inhibition) at 10uM": -33.9}, {"smiles": "Cc1cc(C)c2nc(N3CCCC(C(=O)N4CCC(C(N)=O)CC4)C3)sc2c1", "note": "(stereo not drawn)", "hERG current change (%, negative = inhibition) at 10uM": -19.3}]}]}
